Cruzain Triton: qHTS Assay for Promiscuous and Specific Inhibitors of Cruzain (with detergent) | Potency, µM, for the others: max response, negative = inhibition, hits mostly inhibitors | hit rate 0.43% among 200,000 | purified cruzain, Z-FR-AMC fluorescence, 0.01% Triton | Cruzipain (Trypanosoma cruzi), P25779;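 also: plate controls were neutral wells for no effect and buffer without enzyme for full effect; nearly all actives have a fitted effect of over 40% in size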
Target sequence (P25779 123-467 limits assumed): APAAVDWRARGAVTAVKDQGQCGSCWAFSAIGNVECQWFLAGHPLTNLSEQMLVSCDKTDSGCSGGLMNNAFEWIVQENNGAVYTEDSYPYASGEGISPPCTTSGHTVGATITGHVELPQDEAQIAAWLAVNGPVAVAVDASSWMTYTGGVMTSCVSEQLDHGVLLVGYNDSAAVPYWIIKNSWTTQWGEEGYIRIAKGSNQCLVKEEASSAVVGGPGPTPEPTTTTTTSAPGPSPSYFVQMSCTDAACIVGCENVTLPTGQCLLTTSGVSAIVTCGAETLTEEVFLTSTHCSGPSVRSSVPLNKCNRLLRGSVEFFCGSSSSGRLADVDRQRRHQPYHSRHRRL
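Purified cruzain (1.5 nM final) was preincubated with compounds for 15 min at room temperature in 100 mM sodium acetate pH 5.5, 5 mM DTT, 0.01% Triton X-100. Reaction started with 2 uM Z-FR-AMC; AMC fluorescence change over 60 s gave activity.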
Cruzain inh noDet: qHTS Assay for Promiscuous and Specific Inhibitors of Cruzain (without detergent); Cruzipain (Trypanosoma cruzi), P25779; purified cruzain, Z-FR-AMC fluorescence, no detergent; Potency, µM, for inactives: max response, negative = inhibition, most hits filed as inhibitors; hit rate 2.3% among 200,000;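 also: plate controls were enzyme without inhibitor for no effect and buffer without enzyme for full effect; nearly all actives have a fitted effect of over 40% in size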
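Purified cruzain at 1.5 nM, pre-incubated 15 min with compound at room temperature in 100 mM sodium acetate pH 5.5, 5 mM DTT, 0.00005% Triton X-100. Reaction started with 2 uM Z-FR-AMC; AMC fluorescence increase over 60 s gives rate.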
Starred values were filed as active, the others as inactive; ? = inconclusive. Shown are actives, neighbours in structure and some others; about 2.4% of the full set was active somewhere. Calls follow the shape of the dose curve; as a rule, active = well fitted curve in the direction sought with a large enough effect; inconclusive = small, poorly fitted or top-dose-only effect, or another doubt; inactive = no such curve, though single readings can be large; an effect the other way counts as inactive or inconclusive. Potency is read from the fitted curve at half-maximal effect.

SMILES	Cruzain Triton	Cruzain inh noDet
N#Cc1nc(-c2cccc3ccccc23)oc1NCCN1CCOCC1	-30%	-4%
O=C(CN1CCN(c2ccc(O)cc2)CC1)Nc1cc([N+](=O)[O-])ccc1Cl	-24%	25µM*
Cc1noc(C)c1-c1cc(NCCN2CCOCC2)ncn1	0%	9%
CCSc1nnc(NC(=O)c2cc(-c3ccc(C)c(C)c3O)n[nH]2)s1	-2%	4µM*
CC(C)(C)OC(=O)N1CCC(c2c(C(=O)N3CCCCC3)cnn2-c2ccc(F)cc2)CC1	-2%	-6%
Cc1nnc(N/N=C/c2cccc(OCc3ccc(Cl)c(Cl)c3)c2)n1N	22µM*	?
Cc1cccc(N=C2NC(=O)S/C2=C\c2ccco2)c1	-4%	?
Cc1ccc(CN2CCC(CNC(=O)c3cc4ccc5cccnc5c4[nH]3)CC2)cc1	-5%	-5%
Cc1ccc(C)c(NC(=O)c2cc3c([nH]c4ccccc43)c(C)n2)c1	8%	7.9µM*
S=C(Nc1ccccc1)Nc1nc2ccccc2n1CCOc1ccccc1	4%	10µM*
Cc1c(CC=C(Cl)Cl)c(=O)[nH]c2c(C)cccc12	0%	2.5µM*
COc1ccccc1C1CC(=O)Oc2cc3c(cc21)OCO3 (stereo not drawn)	-12%	16%
CC(=O)NC(NC(=S)Nc1ccc(N=Nc2ccccc2C)cc1C)C(Cl)(Cl)Cl (stereo not drawn)	-3%	7.9µM*
COc1ccc(-n2c(=O)c(-c3ccccc3)nc3cnc(N4CCN(C)CC4)nc32)cc1	0%	-2%
O=[N+]([O-])c1cc2c(c(CSc3nnc4ccccn34)c1)OCOC2	-3%	0%
O=C(Nc1cc(C(F)(F)F)ccc1Cl)C(NCc1ccccc1)c1ccccc1 (stereo not drawn)	-5%	2%
COc1cc(O)c(C(=O)/C=C/c2ccc(OC)c(O)c2)c(OC)c1	-8%	?
COc1ccccc1-n1cc(-c2ccc(C)cc2)nc1S(=O)(=O)CC(=O)Nc1ccccc1C(F)(F)F	2%	12%
COc1cc2c(cc1O)[C@@H](c1cc(O)c(O)c(OC)c1)[C@@](O)(C(=O)O)[C@@H](CO)[C@@H]2O	3%	-3%
CN(C)c1oc(-c2ccc(OCc3ccc(Cl)cc3)cc2)nc1C#N	?	20µM*
COc1ccc(Nc2ccc3cc(S(=O)(=O)N4CCCC4)ccc3n2)cc1OC	-7%	-13%
CCSc1nnc(NC(=O)c2cc(C)on2)s1	-1%	-11%
Cc1ccc2c(c1)-c1onc(C(=O)N(C)c3cccc(C(F)(F)F)c3)c1CO2	-3%	?
COC(=O)c1ccccc1NC(=O)Cn1c(=O)n(-c2ccc(C)cc2)c(=O)c2ccccc21	-5%	-11%
COc1ccc(S(=O)(=O)N2CCCCC2)cc1NS(=O)(=O)c1cc(Cl)ccc1Cl	-6%	20µM*
SMILES	Cruzain Triton	Cruzain inh noDet
CN(Cc1ccco1)c1ncnc2ccc(-c3ccccc3C#N)cc12	-2%	-8%
Cn1c(C(=O)NCc2cccc(F)c2)cc2cc(S(=O)(=O)N3CCCCC3)ccc21	-1%	?
CC(=O)c1ccc2c(c1)C1C(Cl)C(Sc3ccccc3[N+](=O)[O-])CC1C(c1ccccc1[N+](=O)[O-])N2 (stereo not drawn)	-11%	3.2µM*
CN(C)c1ccc(C(CNC(=O)c2ccc(C#N)cc2)c2c[nH]c3ccccc23)cc1 (stereo not drawn)	-11%	?
COc1ccccc1[C@@H]1C(c2ccc(F)cc2)=NN(c2ccc(Br)cc2)[C@H]1C(=O)N1CCOC1=O	1%	25µM*
COc1ccccc1CNC(=O)C1CCN(C2=NS(=O)(=O)C(c3ccc(C)c(C)c3)=C2C)CC1	-2%	3%
CCOC(=O)c1ccc(N2C(=O)c3[nH]nc(-c4ccc(OC)cc4)c3C2c2ccc(C)cc2)cc1 (stereo not drawn)	-2%	25µM*
CC(C)c1ccc(C2Sc3ccccc3NC3=C2C(=O)c2ccccc23)cc1 (stereo not drawn)	-4%	10µM*
Cc1ccc(-n2ncc3c(N(C)Cc4ccccc4)ncnc32)cc1	1%	-4%
Cc1ccc(NC(=S)NC(NC(=O)C(C)(C)C)C(Cl)(Cl)Cl)c(C)c1 (stereo not drawn)	4%	10%
COc1ccc(OC)c(CNS(=O)(=O)c2ccc3c(c2)CCCN3C(C)=O)c1	0%	-7%
CCCCC1CCC(C(=O)N2CC(=O)Nc3ccc(Br)cc3C2c2ccc(F)cc2)CC1 (stereo not drawn)	-3%	?
COc1cccc(/C=C/C(=C2/C(=O)N(c3ccccc3)N=C2C)c2ccccc2)c1OC	-4%	-15%
C=Cc1ccc(Cn2c(=O)cc(C)c3c(C)nn(-c4ccccc4)c32)cc1	0%	-12%
COc1ccc(C(=O)Nc2oc(-c3ccccc3)c(-c3ccccc3)c2C#N)cc1	-2%	32µM*
COc1cccc(C(=O)Nc2cccc(-c3cn4c(C)csc4n3)c2)c1OC	-2%	-21%
